Data from PubChem BioAssay (EPA / NIEHS).
The source made the active and inactive calls. Rule for the calls: active = hit-call score of the fitted dose curve at least 0.9, where 1 is the maximum; inactive = score below 0.9.

Read-out: succinate dehydrogenase complex iron sulfur subunit B (SDHB), SDHB (gene 6390)
Test: LTEA_HepaRG_SDHB: Life Technologies and Expression Analysis (LTEA) Assay for succinate dehydrogenase complex iron sulfur subunit B (SDHB) using HepaRG (AID 2283528)
Conditions: mRNA level, 48 h; actives raise or lower the signal
Description: LTEA_HepaRG is a cell based, multiplexed-readout assay that uses HepaRG, a human liver cell line, with measurements taken at 48 hours after chemical dosing on a 96-well plate.LTEA_HepaRG_SDHB is one of 102 assay component(s) measured in the LTEA HepaRG cell culture assay. It is a marker of Cell proliferation, survival, death.Data from the assay component LTEA_HepaRG_SDHB was analyzed into 1 endpoint. This assay endpoint, LTEA_HepaRG_SDHB, was analyzed with bidirectional fitting relative to DMSO as the negative control and baseline of activity. Using a type of inducible reporter, measures of mRNA induction for gain or loss-of-signal activity can be used to understand regulation of transcription factor activity. To generalize the intended target to other relatable targets, this assay endpoint is annotated to the oxidoreductase intended target family, where the subfamily is ubiquinone.
A total of 1060 chemcials from the ToxCast library were tested in eight-point concentration-response experiments. Cell culture and cytotoxicity assays were conducted at Thermo Fisher Scientific's Custom Services facility (Madison, WI). A single lot of human HepaRG cells (Thermo Fisher Scientific, Frederick, MD) was used for the cell culture experiments. 96-well format collagen type I coated plates of human HepaRG cells were prepared using established methods. Briefly, cryopreserved HepaRG cells were thawed, plated at a density of approximately 100,000 cells/well in HepaRG Thaw, Plate, and General Purpose media (HPRG770, Thermo Fisher Scientific), and incubated for 48 hours. 0.5% DMSO was selected as vehicle control to balance the requisite need of DMSO in HepaRG cultures to maintain differentiation (for example, baseline metabolism, proportions of hepatocytes vs. cholangiocytes), while enabling further hepatic receptor pathway activation (for example, PXR and CAR) in response to chemical exposure. 48 hours after plating, the culture medium was replaced with HepaRG Serum-Free Incudtion Media. Cells were exposed to each test chemical in duplicate and maintained in CO2 incubators for another 48 hours. Chemical plates were thawed to room temperature and 200x concentrations of treatment groups were prepared. 8-point conentration-reponse curves were made with the highest exposure at 100 uM, followed by half-log dilutions, all in 0.5% DMSO. Each test plate contained variouse controls, induction positive controls (1mM phenobarbital), cytotoxicity positive controls ([…] aflatoxin B1), vehicle controls (0.5% DMSO), and total lysis controls (0.5% DMSO). Cell morphology images were taken using an Essen IncuCyte FLR automated microscope, with six 96-well plates imaged in about 24 minutes. Images were captured and exported and JPEG files. Spent culture media was transfered to black-well plates for the LDH assay, and remaining media was sorted at -80 C for later use. Cells were treated with RLT buffer and frozen until shipped for gene expression analysis. Total RNA was isolated from the cell suspension in 75 uL of Buffer RLT (Qiagen, Germantown, MD 20874) by Quintiles/Expression Analysis (Durham, NC) using a custom isolation procedure. Total RNA from each plate well was transferred to a preamplification plate. Fluidigm's 96.96 Dynamic ArrayTM (Fluidigm, Amsterdam, the Netherlands) technology was used for gene expression analyses by quantitative reverse transcription polymerase chain reaction (qRT-PCR, performed by Quintiles/Expression Analysis, Durham, NC)89. Standard TaqManTM Assays (Applied Biosystems/ThermoFisher Scientific, Foster City, CA) were used to assess the expression of 93 genes selected based on their selectivity and sensitivity to important hepatic receptors known to be modulated by environmental chemicals; importance in human hepatocyte functionality; and hepatotoxicity. […]

Question: With `Cn1cc[nH]c1=S` as the molecule, how does the outcome read?
Answer: The outcome was “inactive”.

Question: How did the AC50 turn out when `COc1cc2c(c(OC)c1OC)-c1ccc(OC)c(=O)cc1[C@@H](NC(C)=O)CC2` was run?
Answer: The AC50 was 0.138 µM (active).

Question: With `OC(CCl)CCl` as the molecule, how does the outcome read?
Answer: Its outcome is “inactive”.

Question: How did the outcome turn out when `CCCCCCCC1CCC(=O)O1` (stereo not given) was run?
Answer: The outcome was “inactive”.

Question: Which outcome does the source give for `OC(Cn1cncn1)(Cn1cncn1)c1ccc(F)cc1F` here?
Answer: Its outcome is “inactive”.

Question: With `CCCCOC(=O)c1ccccc1` as the molecule, how does the outcome read?
Answer: The outcome was “inactive”.

Question: How did the outcome turn out when `Nc1ccn([C@@H]2O[C@H](CO)[C@@H](O)[C@@H]2O)c(=O)n1` was run?
Answer: Its outcome is “inactive”.

Question: `NC(=O)NN=Cc1ccc([N+](=O)[O-])o1` was tested. Which outcome did it give?
Answer: The outcome was “inactive”.

Question: How did the outcome turn out when `CNC(C)=O` was run?
Answer: Its outcome is “inactive”.

Question: `CCCCCCCCN(C)C` was tested. Which outcome did it give?
Answer: The outcome was “inactive”.

Question: How did the outcome turn out when `NC(N)=O` was run?
Answer: Its outcome is “inactive”.

Question: With `O=C(O)[C@H](O)[C@@H](O)C(=O)O` as the molecule, how does the outcome read?
Answer: The outcome was “inactive”.

Question: For `CC(C)CC(C)O` (stereo not given), which outcome is on record?
Answer: Its outcome is “inactive”.

Question: For `CC(C)C(=O)Nc1ccc([N+](=O)[O-])c(C(F)(F)F)c1`, which outcome is on record?
Answer: The outcome was “inactive”.

Question: How did the outcome turn out when `O=c1[nH]cnc2c1ncn2[C@H]1CC[C@@H](CO)O1` was run?
Answer: Its outcome is “inactive”.

Question: For `OCc1ccccc1`, which outcome is on record?
Answer: Its outcome is “inactive”.

Question: Which outcome does the source give for `C[C@]12C=CC(=O)C=C1CC[C@H]1[C@@H]3C[C@@H](O)[C@](O)(C(=O)CO)[C@@]3(C)C[C@H](O)[C@@]12F` here?
Answer: The outcome was “inactive”.

Question: With `c1ccc2c(c1)-c1cccc3c1c-2cc1ccccc13` as the molecule, how does the AC50 read?
Answer: Its AC50 is 11.4 µM (active).

Question: How did the outcome turn out when `CC[C@H](C)C(=O)O[C@H]1C[C@H](O)C=C2C=C[C@H](C)[C@H](CC[C@@H](O)C[C@@H](O)CC(=O)O)[C@H]21` was run?
Answer: The outcome was “inactive”.

Question: Which outcome does the source give for `COS(C)(=O)=O` here?
Answer: Its outcome is “inactive”.

Question: With `CCOC(N)=O` as the molecule, how does the outcome read?
Answer: Its outcome is “inactive”.

Question: Which outcome does the source give for `CC1(C)C(=O)N(Cl)C(=O)N1Cl` here?
Answer: The outcome was “inactive”.

Question: For `O=S1(=O)CCCO1`, which outcome is on record?
Answer: The outcome was “inactive”.

Question: For `CCCCCCCCCCCCCCCCOS(=O)(=O)O`, which outcome is on record?
Answer: Its outcome is “inactive”.

Question: Which outcome does the source give for `CC(=O)c1ccccc1` here?
Answer: The outcome was “inactive”.

Question: `CCCCN1C(=O)[C@@H]([C@H](O)C2CCCCC2)NC(=O)C12CCN(Cc1ccc(Oc3ccc(C(=O)O)cc3)cc1)CC2` was tested. Which AC50 did it give?
Answer: Its AC50 is 1.56 µM (active).

Question: Which outcome does the source give for `CCCCCCCCCC` here?
Answer: The outcome was “inactive”.

Question: Which outcome does the source give for `c1ccc(C(O[C@@H]2CCCN(CCc3ccc4c(c3)OCO4)C2)c2ccccc2)cc1` here?
Answer: The outcome was “inactive”.

Question: With `CCCOc1ccc(S(=O)(=O)N2CCN(CC)CC2)cc1-c1nc2c(CC)n(Cc3ccccn3)nc2c(=O)[nH]1` as the molecule, how does the outcome read?
Answer: The outcome was “inactive”.

Question: Which outcome does the source give for `CCc1ccc(O)c(C(C)(C)C)c1` here?
Answer: Its outcome is “inactive”.

Question: `CCCCCCCCCCCCCCO` was tested. Which outcome did it give?
Answer: Its outcome is “inactive”.

Question: With `O=C1CN(N=Cc2ccc([N+](=O)[O-])o2)C(=O)N1` as the molecule, how does the AC50 read?
Answer: The AC50 was 16.1 µM (active).

Question: How did the outcome turn out when `O=C(O)c1cccc(C[C@@H]2COc3ccc(OCc4nc5cc(F)ccc5s4)cc3[C@@H]2O)c1` was run?
Answer: Its outcome is “inactive”.

Question: `CCCCCCCC/C=C\CCCCCCCC(=O)OC[C@@H](O)[C@H]1OC[C@H](O)[C@H]1O` was tested. Which outcome did it give?
Answer: Its outcome is “inactive”.

Question: For `Cc1nc(-c2ccccn2)ncc1C(=O)Nn1cc(C)c2cc(F)ccc21`, which outcome is on record?
Answer: Its outcome is “inactive”.

Question: `NNC(=O)c1ccncc1` was tested. Which outcome did it give?
Answer: The outcome was “inactive”.

Question: For `Cc1ncc([C@@H](CCCCCCc2ccc3c(n2)NCCC3)CC(=O)O)cn1`, which outcome is on record?
Answer: The outcome was “inactive”.

Question: How did the outcome turn out when `CCn1nc(C)c2c1C(=O)NCC(c1ccc(O)cc1)=N2` was run?
Answer: Its outcome is “inactive”.

Question: How did the outcome turn out when `CCCCCOC(C)=O` was run?
Answer: Its outcome is “inactive”.

Question: `O=C(O)c1ccc2c(c1)nc(C(=O)NC1CCN(C3CC3)CC1)n2Cc1cc(-c2ccc(Cl)s2)on1` was tested. Which outcome did it give?
Answer: Its outcome is “inactive”.
